The record followed here is PubChem BioAssay.

Structures are written as SMILES. Calls of active or inactive are those of the source.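 Rule for the calls, unless noted: active = inhibition above 20% together with a positive visual image hit; inconclusive = visual image hit but inhibition not above 20%; inactive = no visual image hit.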

Assay [1] is described as follows: inhibitors of TNFa-induced NFkB p65 translocation, primary screen, imaging, HUVEC, MLSMR starter and 10KST1 sets (AID 438).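 For inhibition: signal is the nuclear over cytoplasmic p65 intensity ratio per well.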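 Note: compound added about 3h40 before a 20 min TNFalpha stimulation.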 The following applies: HUVEC TNFa-induced p65 nuclear translocation; cell count: measured here: nuclei count (cytotoxicity indicator), at 2.08 µM; inhibition: at 2 µM, stronger effect = higher value, 0% TNFa-plus-vehicle, 100% no-TNFa wells.
The nature of assay [2]: inhibitors of mutant huntingtin aggregation, primary screen, imaging, exon1htt(103Q)mCFP cells, high-content imaging (AID 483;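 active = visual image review flags a hit and inhibition of aggregation exceeds 20%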;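 note: compound exposure lasted 3 days before fixation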;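 for nuclei count: percent of the per-plate median nuclei count of sample wells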). Conditions: exon1htt(103Q)mCFP cell line, aggregate imaging, at 2 µM; inhibition of aggregation: stronger effect = higher value; nuclei count: measured here: cell count, toxicity.
Assay [3] in a line: inhibitors of E-selectin induction by TNFa, primary screen, imaging, HUVEC, immunofluorescence, MLSMR starter and 10KST1 sets (AID 487;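 active = visually confirmed hit in the image check and inhibition above 20%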;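 for inhibition: signal is fraction of cell area covered by stained E-selectin grains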;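 for nuclei count: 100% = median nuclei count of all wells on the same plate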). Conditions: HUVEC TNFalpha-induced E-selectin immunofluorescence imaging, at 2 µM; inhibition: stronger effect = higher value; nuclei count: measured here: cell number, toxicity.
The target of assay [4] is Voltage-gated potassium channel subunit beta-2 (Rattus norvegicus) (UniProt P62483). Kind of assay: KvBeta enzyme negative modulators, primary screen, biochemical, NADPH fluorescence (AID 622;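 active = fluorescence slope higher than the sample average by over 3 SD, cut at about -0.22 in these data, passing the limit was not always enough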;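 note: slope of raw intensity against log time taken from 70 to 1610 s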). The following applies: recombinant KvBeta, 4-cyanobenzaldehyde reduction, at 10 µM, stronger effect = higher value.
Chain of Voltage-gated potassium channel subunit beta-2 (Rattus norvegicus) (P62483 whole entry, looked up): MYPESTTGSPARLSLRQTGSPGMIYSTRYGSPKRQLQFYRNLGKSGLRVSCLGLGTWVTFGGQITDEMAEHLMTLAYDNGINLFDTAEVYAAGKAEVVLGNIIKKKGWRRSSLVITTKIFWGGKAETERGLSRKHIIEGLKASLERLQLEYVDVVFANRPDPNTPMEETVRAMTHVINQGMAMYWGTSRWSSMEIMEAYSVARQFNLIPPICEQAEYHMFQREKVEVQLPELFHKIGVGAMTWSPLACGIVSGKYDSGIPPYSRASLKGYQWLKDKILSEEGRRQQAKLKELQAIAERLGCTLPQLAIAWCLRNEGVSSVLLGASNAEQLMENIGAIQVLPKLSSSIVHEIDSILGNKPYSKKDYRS
Assay [5] has the same target. Kind of assay: KvBeta positive modulators, primary screen, biochemical, NADPH fluorescence (AID 623;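 active = NADPH fluorescence slope more negative than the mean of all samples by about 3 SD, 99.7% confidence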;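 note: fluorescence intensity change per second fitted from 20 to 320 s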). Conditions: Recombinant KvBeta, NADPH fluorescence decrease slope, 10 min; at 10 µM; stronger effect = lower value.
In assay [6] the target is Alpha-2C adrenergic receptor (Homo sapiens) (UniProt P18825). Briefly: modulators of alpha2C/GIRK thallium flux, primary screen, cell-based, HEK293 alpha2C/GIRK1/2 (AID 624;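 active = fluorescence slope after compound addition differing from the mean of all screened samples at 99.7% confidence, in either direction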;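 note: slope of fluorescence ratio to pre-addition baseline per second over 15 to 24 s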). Conditions: thallium flux BTC fluorescence, at 10 µM, actives lie on both sides.
Chain of Alpha-2C adrenergic receptor (Homo sapiens) (P18825 whole entry, looked up): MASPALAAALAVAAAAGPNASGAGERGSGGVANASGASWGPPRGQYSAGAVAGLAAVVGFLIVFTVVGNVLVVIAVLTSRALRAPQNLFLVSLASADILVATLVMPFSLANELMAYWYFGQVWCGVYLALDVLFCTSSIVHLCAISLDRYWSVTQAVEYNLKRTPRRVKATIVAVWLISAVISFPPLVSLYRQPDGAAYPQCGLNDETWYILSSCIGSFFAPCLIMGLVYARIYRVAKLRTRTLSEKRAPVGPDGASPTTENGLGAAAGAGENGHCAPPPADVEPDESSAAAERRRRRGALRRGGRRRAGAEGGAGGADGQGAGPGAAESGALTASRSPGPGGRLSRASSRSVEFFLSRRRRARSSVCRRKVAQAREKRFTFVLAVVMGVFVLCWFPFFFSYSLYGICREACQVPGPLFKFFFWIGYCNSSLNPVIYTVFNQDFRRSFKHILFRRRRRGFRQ
Assay [7] is described as follows: inhibitors of Sendai virus-induced IRF3 signaling, primary screen, TLR/RLR signaling modifier project, cell-based, Sendai virus stimulus, luciferase, 10K MLSCN set (AID 602276;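 active = inhibition at or above 50% at 10 µM; inactive = inhibition below 50%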;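 note: firefly luciferase from ISG56 promoter only with Renilla not read in this screen; 0% = Sendai virus plus DMSO and 100% = medium plus DMSO without virus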). The following applies: HEK293 RL24 IRF3 luciferase reporter, at 10 µM, stronger effect = higher value. (In general: A reporter such as luciferase makes a cellular process visible.)
Assay [8] is described as follows: inhibitors of poly I:C-induced TLR3 signaling, primary screen, cell-based, poly I:C stimulus, luciferase, 10K MLSCN set (AID 602277;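 active = inhibition of the reporter signal at or above 50%; inactive = inhibition below 50%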). The following applies: HEK293-TLR3 RL24 IRF3 luciferase reporter, at 10 µM, stronger effect = higher value.

The inhibition is the drop in the measured response relative to a control, in per cent.

As for `CSc1c(C#N)c(N)c(C#N)c2c1COC(C)(C)C2`, the cell count in assay [1] was 723. Moreover, the inhibition in assay [1] was -2.6% (inactive); in assay [3], -34% (inactive); in assay [7], 17.3% (inactive); in assay [8], 25.5% (inactive). Moreover, in assay [2], the inhibition of aggregation was -6.1% (inactive). Also, the nuclei count in assay [2] was determined as 83%; in assay [3], 103%. In assay [4], the fluorescence slope is -0.501 (inactive). In addition, in assay [5], the NADPH fluorescence slope is -4.2e-05 (inactive). For the same compound, in assay [6], the slope is 0.00561 (inactive).
Regarding `CCOC(=O)N1CCC(NC(=O)CSCc2nc(-c3cccc(OC)c3)oc2C)CC1`, in assay [1], the cell count was 292. Further, the inhibition in assay [1] was 4.4% (inactive); in assay [3] it was -30.2% (inactive); in assay [7] it was 9% (inactive); in assay [8], -6.15% (inactive). Besides, in assay [2], the inhibition of aggregation is -9% (inactive). Further, the results for the nuclei count in assay [2] and in assay [3] were 94.6% and 124%, respectively. The fluorescence slope in assay [4] was -0.498 (inactive). For the same compound, in assay [5], the NADPH fluorescence slope is -5.4e-05 (inactive). The slope in assay [6] was 0.00445 (inactive).
In the case of `O=C(O)C1CC(=O)N(CCOc2ccccc2)C1` (centres undefined), the cell count in assay [1] stood at 407. In addition, the inhibition in assay [1] was 4.7% (inactive); in assay [3] it was -59.8% (inactive); in assay [7], 0.323% (inactive); in assay [8], 15.8% (inactive). Moreover, the inhibition of aggregation in assay [2] was 10.8% (inactive). In addition, the nuclei count worked out at 86.7% in assay [2] and 101% in assay [3]. In addition, the fluorescence slope in assay [4] is -0.41 (inactive). In addition, the NADPH fluorescence slope in assay [5] is 4.3e-05 (inactive). Besides, in assay [6], the slope is 0.00593 (inactive).
Take `COc1ccccc1NC(=O)CSc1nnc(CC(=O)Nc2ccccc2)n1C`: the cell count in assay [1] was found to be 455. Moreover, the inhibition in assay [1] is 4.9% (inactive); in assay [3], -44% (inactive); in assay [7], 8.73% (inactive); in assay [8] it was 20.7% (inactive). The inhibition of aggregation in assay [2] is -6.2% (inactive). Also, the values for the nuclei count in assay [2] and in assay [3] were 89.5% and 103%, respectively. Also, the fluorescence slope in assay [4] was -0.442 (inactive). For the same compound, the NADPH fluorescence slope in assay [5] was 3.5e-06 (inactive). The slope in assay [6] is 0.0033 (inactive).
Take `CCOC(=O)c1ccc(N2Cc3cc(C)c(C)cc3C2)cc1O`: the cell count in assay [1] was found to be 744. In addition, the inhibition is 2.9% (inactive) in assay [1], -36.2% (inactive) in assay [3], -26.7% (inactive) in assay [7] and -52.7% (inactive) in assay [8]. Also, the inhibition of aggregation in assay [2] was 6.2% (inactive). In addition, the results for the nuclei count in assay [2] and in assay [3] were 92.7% and 119%, respectively. For the same compound, the fluorescence slope in assay [4] was -0.457 (inactive). In assay [5], the NADPH fluorescence slope was -1.3e-05 (inactive). Also, the slope in assay [6] is 0.00595 (inactive).
In the case of `CC(=O)NC(Cc1cc(C)ccc1C)C(=O)N1CCN(C(=O)Nc2ccc(C(C)=O)cc2)CC1` (centres undefined), in assay [1], the cell count worked out at 324. In addition, the inhibition in assay [1] is -2.1% (inactive); in assay [3] it was -23.1% (inactive); in assay [7], 2.34% (inactive); in assay [8], -13% (inactive). The inhibition of aggregation in assay [2] was -26% (inactive). Further, the nuclei count in assay [2] came to 106%; in assay [3], 99.8%. Further, the fluorescence slope in assay [4] is -0.378 (inactive). The NADPH fluorescence slope in assay [5] was -4.4e-05 (inactive). Also, the slope in assay [6] is 0.00656 (inactive).
For the compound `COc1ccc(NC(=O)CCc2ccccc2)cc1NC(=O)c1ccco1`, in assay [1], the cell count turned out to be 526. The inhibition was 2.3% (inactive) in assay [1], -61.5% (inactive) in assay [3], 16.7% (inactive) in assay [7] and 37.2% (inactive) in assay [8]. Further, in assay [2], the inhibition of aggregation is 8.7% (inactive). Moreover, the nuclei count in assay [2] amounted to 88.9%; in assay [3], 95.1%. Also, the fluorescence slope in assay [4] is -0.504 (inactive). Further, in assay [5], the NADPH fluorescence slope was -5e-05 (inactive). In addition, the slope in assay [6] was 0.0047 (inactive).
Regarding `C=CCN1C(=O)CS/C1=N/c1nccs1`, in assay [1], the cell count is 785. In addition, the inhibition was -8.5% (inactive) in assay [1], -5.5% (inactive) in assay [3], 15.5% (inactive) in assay [7] and 14.3% (inactive) in assay [8]. For the same compound, in assay [2], the inhibition of aggregation is 3.5% (inactive). For the same compound, the nuclei count worked out at 107% in assay [2] and 101% in assay [3]. Besides, in assay [4], the fluorescence slope was -0.459 (inactive). The NADPH fluorescence slope in assay [5] is -1.1e-05 (inactive). In addition, in assay [6], the slope is 0.00406 (inactive).
Consider `C/C=C/Cn1c(SCCCc2ccccc2)nc2c1c(=O)[nH]c(=O)n2C`, for which, in assay [1], the cell count stood at 658. Further, the inhibition was -6.4% (inactive) in assay [1], -13.9% (inactive) in assay [3], 1.4% (inactive) in assay [7] and 5.27% (inactive) in assay [8]. Besides, the inhibition of aggregation in assay [2] is -13.8% (inactive). The nuclei count in assay [2] was determined as 101%; in assay [3], 102%. Besides, the fluorescence slope in assay [4] was -0.517 (inactive). In assay [5], the NADPH fluorescence slope was -1.9e-05 (inactive). In addition, the slope in assay [6] is 0.00629 (inactive).
Take `CCc1ccc(Nc2cc(=O)n(C3CCCCC3)c(=O)[nH]2)cc1`: the cell count in assay [1] was 385. Further, the inhibition in assay [1] is 3.9% (inactive); in assay [3] it was -1.5% (inactive); in assay [7] it was -13.5% (inactive); in assay [8], -97.2% (inactive). Also, the inhibition of aggregation in assay [2] was -8.7% (inactive). Moreover, the figures for the nuclei count in assay [2] and in assay [3] were 104% and 121%, respectively. In assay [4], the fluorescence slope is -0.579 (inactive). In assay [5], the NADPH fluorescence slope is -2.4e-05 (inactive). Further, the slope in assay [6] is 0.00696 (inactive).
With `CCOC(=O)C1(C)NC(c2ccc(OC)c(OC)c2)C2C(=O)N(CC)C(=O)C21` (centres undefined), the cell count in assay [1] turned out to be 369. Also, the inhibition in assay [1] is -8.4% (inactive); in assay [3], -211% (inactive); in assay [7] it was 1.25% (inactive); in assay [8] it was 14.3% (inactive). Also, in assay [2], the inhibition of aggregation was 29.1% (inactive). Also, the nuclei count in assay [2] amounted to 105%; in assay [3], 182%. In addition, the fluorescence slope in assay [4] is -0.598 (inactive). The NADPH fluorescence slope in assay [5] was -9.8e-06 (inactive). Also, the slope in assay [6] is 0.00547 (inactive).
For `O=C(CN1c2cccc3cccc(c23)S1(=O)=O)N1CCOCC1`, the cell count in assay [1] is 253. The inhibition was -5.5% (inactive) in assay [1], -59.8% (inactive) in assay [3], 17% (inactive) in assay [7] and 13.6% (inactive) in assay [8]. Moreover, in assay [2], the inhibition of aggregation was 16% (inactive). Besides, the nuclei count was found to be 83% in assay [2] and 101% in assay [3]. Besides, the fluorescence slope in assay [4] is -0.189 (inactive). Moreover, the NADPH fluorescence slope in assay [5] is -1.8e-05 (inactive). Further, the slope in assay [6] is 0.00514 (inactive).
In the case of `COc1cc2cc(C(c3nnnn3C3CCCC3)N(C)C3CCCCC3)c(=O)[nH]c2cc1OC` (centres undefined), in assay [1], the cell count is 537. The inhibition in assay [1] is -13.2% (inactive); in assay [3] it was -15.9% (inactive); in assay [7] it was 12.4% (inactive); in assay [8] it was 22% (inactive). For the same compound, the inhibition of aggregation in assay [2] is -34.3% (inactive). The nuclei count was determined as 100% in assay [2] and 108% in assay [3]. The fluorescence slope in assay [4] was -0.465 (inactive). In addition, the NADPH fluorescence slope in assay [5] was -2e-05 (inactive). Further, the slope in assay [6] is 0.007 (inactive).
`CCN1C(=O)c2cccc3c(NC(=O)c4ccc5c(c4)OCCO5)ccc1c23`: the cell count in assay [1] worked out at 563. Further, the inhibition in assay [1] was 0.5% (inactive); in assay [3], 18% (inactive); in assay [7] it was 7.48% (inactive); in assay [8], 17% (inactive). Moreover, in assay [2], the inhibition of aggregation was 4.6% (inactive). Moreover, the nuclei count was found to be 87.1% in assay [2] and 90.9% in assay [3]. Also, the fluorescence slope in assay [4] is -0.48 (inactive). The NADPH fluorescence slope in assay [5] is -5.7e-06 (inactive). Also, in assay [6], the slope is -0.00194 (inactive).
